# How the values were obtained:
# Format in all cases: functional
# Plasmodium falciparum [1] = assay: GSK_TCMDC: Inhibition of Plasmodium falciparum 3D7 in whole red blood cells, using parasite LDH activity as an index of growth. Test compounds present at 2uM
# Plasmodium falciparum [2] = assay: GSK_TCMDC: Inhibition of Plasmodium falciparum Dd2 in whole red blood cells, using parasite LDH activity as an index of growth. Test compounds present at 2uM
# HepG2 = assay: GSK_TCMDC: Percent inhibition of human HepG2 cell line. Test compounds present at 10uM.
SMILES,Inhibition (Plasmodium falciparum [1]) [%],Inhibition (Plasmodium falciparum [2]) [%],Inhibition (HepG2) [%]
CC(Cc1ccc(OCCN2CCN(c3cccc(Cl)c3)CC2)cc1)NCC(O)c1cccc(Cl)c1.Cl (stereo not drawn),93,91,48
CCN(CCCN1CCCCC1)c1cc(C)nc(Nc2ccc3c(c2)CCC3)n1.O=C(O)C(F)(F)F,100,93,32
CC(C)C[C@H](NC(=O)c1ccc(OCCN2CCOCC2)cc1)C(=O)N[C@H](/C=N/N1CC(=O)NC1=O)CCc1ccccc1,88,67,10
Cc1nc(-c2ccc(C(F)(F)F)cn2)sc1C(=O)N1CCc2cc3nccc(N4CCN5CCC[C@H]5C4)c3cc21.Cl,100,72,5
COc1ccc(NC(=O)Nc2cccc(-c3cccc(-c4nc5ccccc5[nH]4)c3)c2)cc1,100,41,41
CC(C)(C)c1nn(-c2ccccc2)c2[nH]c(=O)c(CNCCc3ccccc3)cc12,94,90,0
O=c1cc(NCCCNCc2cccc(Oc3ccccc3)c2)[nH]c2ccccc12,93,67,0
Cc1ccc(C)c(NC(=O)Nc2ccc(Nc3nc(C)cc(N4CCOCC4)n3)cc2)c1,98,48,88
CN(C)C(S)=NN=Cc1cccc(O)c1O,91,55,11
CN1CCC[C@H]1COc1ccc(CN2CC[C@H](NC(=O)c3ccc(Cl)c(Cl)c3)C2)cc1Br.O=C(O)C(F)(F)F,100,20,81
N#Cc1ccc(CN2CCC(Oc3ccc(NC(=O)c4ccccc4)cc3Cl)CC2)cc1.O=C(O)C(F)(F)F,84,65,21
Cn1c(NC(=O)C2CCC(CNC(=O)c3ccc(O)c(-c4cccc([N+](=O)[O-])c4)c3)CC2)nc2ccccc21 (stereo not drawn),95,97,6
Cc1nc(NCc2ccccc2)cc(NCC(O)c2ccc(O)cc2)n1 (stereo not drawn),85,10,5
Cc1cc(NC(=O)c2coc3cc(F)c(N4CC(C)N(C)C(C)C4)cc23)cnc1-c1ccc(C#N)cc1.Cl (stereo not drawn),99,71,35
CCCC1N=C(N)N=C(N)N1c1cccc(C(F)(F)F)c1.Cl (stereo not drawn),95,7,22
Br.Cc1ccccc1OCCCON1C(=N)N=C(N)NC1(C)C,95,97,66
Cl.O=C(NC1CCC(CCN2Cc3cccc(C(F)(F)F)c3C2)CC1)c1cccc(-c2cccnc2)c1 (stereo not drawn),100,67,26
COc1ccc2c(c1)Nc1ccc(Cl)cc1C2N.O=S(=O)(O)O (stereo not drawn),100,99,16
Cc1nc(-c2nc(N3CCC(C(N)=O)CC3)ncc2-c2ccsc2)sc1C,93,33,0
COc1cc2c(cc1OC)CN(CCCCNC(=O)c1ccc(NC(=O)c3cc(Cl)cc(Cl)c3)cc1)CC2,99,75,19
O=C(Nc1cc(C(F)(F)F)cc(C(F)(F)F)c1)Nc1ccc(Cl)c(Cl)c1,100,100,58

SMILES,Inhibition (Plasmodium falciparum [1]) [%],Inhibition (Plasmodium falciparum [2]) [%],Inhibition (HepG2) [%]
CNC(=O)c1cncc(/C=C/c2ccccc2S(N)(=O)=O)c1,100,77,17
CC(=O)N(C)c1ccc(C(=O)Nc2cccc(-c3cccc(-c4nc5cc(C(F)(F)F)ccc5[nH]4)c3)c2)cc1,96,29,31
COc1cc2nc(NCc3nc4ccccc4[nH]3)nc(N)c2cc1OC.Cl,97,10,3
COC(=O)c1cccc(CNCc2ccc(-c3ccc(-c4nc5cc(F)ccc5[nH]4)s3)cc2)c1.O=C(O)C(F)(F)F,100,82,4
Br.CCC(CCON1C(N)=NC(N)=NC1(C)C)c1ccc(Cl)c(Cl)c1 (stereo not drawn),94,98,68
CCN(CC)Cc1cccc(-c2cc3c(-c4ccc(C(=O)O)c(C(C)C)c4)ccnc3[nH]2)c1OC.O=C(O)C(F)(F)F,99,99,57
COc1ccc2ncc(F)c([C@H](O)CN3CCC(NCc4cc5c(cn4)OCCO5)CC3)c2c1.Cl,100,97,5
FC(F)(F)c1cccc(Nc2nc3nonc3nc2NC2C3CC4CC(C3)CC2C4)c1 (stereo not drawn),100,100,72
CCOc1ccc(C=CC(=O)Nc2ccc3nc(N4CCOCC4)cc(C)c3c2)cc1OC,92,23,14
O=C(Nc1ccc2c(c1)CCN2C1CCN(Cc2cccc(C(F)(F)F)c2)C1)c1ccco1 (stereo not drawn),95,92,4
Cc1cccc2nc(-c3ccc(-c4cccc(NC(=O)Cc5c[nH]cn5)c4)cc3)[nH]c12,98,21,13
Nc1ncc(-c2ccc(Cl)c(Cl)c2)c(N)n1,94,0,65
COc1cc(NC(=O)/C=C/c2ccccc2Cl)cc(OCCN2CCC(O)(c3ccccc3)CC2)c1.O=C(O)C(=O)O,100,46,48
COc1ccc2nccc(CCN3CC(O)C(CNCc4ccc5c(n4)NC(=O)CS5)C3)c2n1.Cl (stereo not drawn),86,26,4
CN(C)CC(=O)Nc1ccc(-c2ccc3ccnc(N)c3c2)cc1.O=C(O)C(F)(F)F,100,99,69
CC(C)N(CC(=O)c1ccc(O)c(C(=O)O)c1)Cc1ccccc1.Cl,97,26,0
CCn1ccc2c(N3CCCC3=O)cc(C(=O)N[C@@H](Cc3ccccc3)[C@H](O)CNC(C)(C)CCCC(C)C)cc21,96,98,11
Cc1ccccc1C1CCN(C2CCC(NC(=O)/C=C/c3ccc4c(c3)OC(F)(F)O4)CC2)CC1 (stereo not drawn),100,39,75
Cl.FC(F)(F)c1cc(Nc2ncnc3ccc(Br)cc23)ccc1OCc1ccccc1,87,9,12
COc1cc(Cc2cnc(N)nc2N)cc(OCCCCC2SC(=O)NC2=O)c1Br (stereo not drawn),94,0,15
C=CC[C@H](C[C@H](O)[C@H](Cc1ccccc1)NC(=O)c1ccc(-c2cccnn2)cc1)C(=O)NC1CCCCC1,83,0,2

SMILES,Inhibition (Plasmodium falciparum [1]) [%],Inhibition (Plasmodium falciparum [2]) [%],Inhibition (HepG2) [%]
Cl.c1ccc(Oc2ccc(Nc3nncc4ccccc34)cc2)cc1,86,82,20
COc1ccccc1CCNc1nc(C)cc(N[C@@H](Cc2ccccc2)C(=O)NCCOc2ccccc2)n1.O=C(O)C(F)(F)F,100,76,20
COc1ccc(CNC(=O)c2cnc3cc(-c4c(C)noc4C)ccc3c2Nc2ccccc2C(C)(C)C)cc1.Cl,99,69,9
CC(C)CCN1CCCN(Cc2cccc(C(=O)Nc3ccc(C(C)(C)C)cc3)c2)CC1.O=C(O)C(F)(F)F,85,1,33
CNc1ccc(CNCc2cccc(-c3ccc(-c4nc5ccccc5[nH]4)s3)c2)cc1.O=C(O)C(F)(F)F,100,77,15
NCCCNc1nc(Nc2ccc(C(F)(F)F)cc2F)c2c(=O)[nH]ccc2n1.O=C(O)C(F)(F)F,95,15,23
COc1cccc(-c2csc(C(=O)NCC3CCN(Cc4ccc(C(C)(C)C)cc4)C3)c2)c1.O=C(O)C(F)(F)F (stereo not drawn),95,10,30
CCOc1cc2ccccc2cc1CNCCCCCCNCc1cc2ccccc2cc1OCC.CS(=O)(=O)O,100,76,99
Cl.c1ccc(Oc2cccc(Nc3ccnc4ccccc34)c2)cc1,95,14,48
CC(C)(C(=O)NCCC1CCN(CCCCCNC(=O)/C=C/c2ccc(Cl)c(Cl)c2)CC1)c1ccc(Cl)cc1,89,33,92
CS(=O)(=O)Nc1ccc(-c2cnc3[nH]cc(-c4ccc(C(=O)O)cc4)c3c2)cc1,95,45,0
Cc1[nH]c2c(NCc3ccc(F)cc3)nccc2c1C,83,0,63
Cc1cccc2nc(-c3ccc(-c4ccc(CNCc5cnn(-c6ccccc6)n5)cc4)cc3)[nH]c12.O=C(O)C(F)(F)F,100,99,35
COc1ccc(Nc2ncc3c(-c4cccc(NC(=O)CC(C)C)c4)c[nH]c3n2)cc1OC,100,71,37
O=C(Nc1ccc(-c2nc3ccc(NC(=O)c4ccc(Br)cc4)cc3[nH]2)cc1)c1ccc(Br)cc1,98,4,40
O=C(NCc1ccc(C(=O)NC2CCCCCC2)cc1)c1ccc(O)c(-c2ccc(Cl)c(Cl)c2)c1,83,21,0
O=[N+]([O-])c1cccc(NC(=S)N2CCCN(Cc3ccc(Cl)cc3Cl)CC2)c1,94,50,3
CC1CCCCN1CCCNc1ncc2c(-c3ccc(NC(=O)Nc4cc(C(F)(F)F)ccc4F)c(F)c3)nn(C)c2n1.O=C(O)C(F)(F)F (stereo not drawn),100,97,27
COc1ccc2c(c1)CC(NCc1ccc(-c3ccc4nc[nH]c4c3)cc1)C2.O=C(O)C(F)(F)F (stereo not drawn),100,71,30

# Source: ChEMBL document CHEMBL1157539, “Thousands of chemical starting points for antimalarial lead identification” (Nature, 2010)
